Assay results: PubChem BioAssay (NCATS)
“And” between values parts separate entries of the source, which are not always exact repeats. Identical values can stand only once. Records with an inconclusive call do not appear. Values without a mark were called inactive. The source made the active and inactive calls. The call rests on the fitted dose curve; in most records, active means well fitted activation curve with a large enough effect; inconclusive means small, poorly fitted or top-dose-only effect; inactive means no such curve, though single readings can be large or run the other way.

Molecular target: Cellular tumor antigen p53 (Homo sapiens) (UniProt P04637)
Sequence (P04637 whole entry, looked up): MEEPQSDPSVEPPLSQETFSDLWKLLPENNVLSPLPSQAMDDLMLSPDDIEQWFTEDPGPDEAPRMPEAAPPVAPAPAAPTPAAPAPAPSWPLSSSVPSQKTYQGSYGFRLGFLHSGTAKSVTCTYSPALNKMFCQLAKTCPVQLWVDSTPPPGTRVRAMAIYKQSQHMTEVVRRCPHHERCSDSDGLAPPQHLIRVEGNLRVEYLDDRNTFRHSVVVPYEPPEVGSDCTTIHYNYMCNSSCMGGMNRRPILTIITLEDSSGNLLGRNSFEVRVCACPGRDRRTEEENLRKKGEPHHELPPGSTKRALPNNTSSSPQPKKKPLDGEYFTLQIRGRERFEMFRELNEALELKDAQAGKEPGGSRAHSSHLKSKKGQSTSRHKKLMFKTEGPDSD
Experiment: Primary qHTS for small molecule compounds that upregulate eGFP-tagged delta133p53alpha (in N-terminal) cells. (AID 2060322); further: nearly all actives have a fitted effect of over 75% in size;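 on activation: series mostly up to about 56 µM; 0% = DMSO vehicle and 100% = reference activator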
Conditions: NCI-H358 eGFP-delta133p53alpha fluorescence, 24 h; activation: active compounds read high
Method in brief: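 NCI-H358 cells pre-induced 24 h with 10 ng/ml doxycycline for eGFP-delta133p53alpha, plated dox-free and exposed 24 h at 37C to titrated compounds. Fixed, Hoechst-stained; gated GFP peak intensity by laser scanning cytometry, normalized to DMSO (0%) and 57.5 uM 5-azacytidine (100%).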
Potency means the concentration at half of the fitted maximal effect.

Structure (SMILES)	activation	Potency
CC(=O)O[C@H]1C[C@@H]2CC[C@H]3[C@H]4C[C@H]([N+]5(C)CCCCC5)[C@@H](OC(C)=O)[C@@]4(C)CC[C@@H]3[C@@]2(C)C[C@H]1N1CCCCC1	-4.56%	
O=C(Nc1ncc(SCCN2CCCC2)s1)[C@]1(c2ccc(S(=O)(=O)C3CC3)cc2)C[C@@H]1C1CCCCC1	26.3%	
Nc1nc(-c2ccccc2)c(Br)c(=O)[nH]1	-12.6%	
CCC(=O)Nc1ccc(O)cc1	-18.6%	
C=CCNc1nc(NCC=C)nc(N2CCN(C(c3ccc(F)cc3)c3ccc(F)cc3)CC2)n1	-14.2%	
C1N2CN3CN1CN(C2)C3		27.6 µM (active)
CCOC(=O)N1CCC(n2c(=O)[nH]c3cc(Cl)ccc32)CC1	-16.4%	
CN(C)[C@@H](CCOc1cccc2ccccc12)c1ccccc1	8.7%	
N[C@@H](Cc1cc(I)c(Oc2ccc(O)c(I)c2)c(I)c1)C(=O)O	-7.64%	
C=C1C(=CC=C2CCCC3(C)[C@@H]([C@H](C)C=CC=CC(O)(CC)CC)CC[C@@H]23)C[C@@H](O)C[C@@H]1O (stereo not given in full)	-6.37%	
N#C/C(=C1\SCC(c2ccccc2Cl)S1)n1ccnc1 (stereo not given)	5.08%	
C[C@@H]1C[C@H]2[C@@H]3CCC4=CC(=O)C=C[C@]4(C)[C@@]3(F)[C@@H](O)C[C@]2(C)[C@H]1C(=O)CO	0.837%	
O=C1C(c2[nH]c3ccccc3c2O)=Nc2ccccc21	-0.565%	
O=C1OC2(c3ccccc31)c1cc(I)c(O)c(I)c1Oc1c2cc(I)c(O)c1I	-36.8%	
CCCOC(=O)c1ccccc1	-2.82%	
OCc1ccccc1O	-1.69%	
NC(=O)N/N=C/c1ccc([N+](=O)[O-])o1	16.7% and -23.4%	
O=C(C=Cc1ccc(CN(CCO)CCc2c[nH]c3ccccc23)cc1)NO	23.4%	
C[C@@H]1C[C@H]2[C@@H]3C[C@H](F)C4=CC(=O)C(Cl)=C[C@]4(C)[C@@]3(F)[C@@H](O)C[C@]2(C)[C@@]1(O)C(=O)CO	-14.1%	
CC[N+](CC)(CC(=O)Nc1c(C)cccc1C)Cc1ccccc1	-10.9%	

Structure (SMILES)	activation	Potency
COC(=O)C1=C(C)NC(C)=C(C(=O)OCC(C)=O)C1c1ccccc1[N+](=O)[O-] (stereo not given)	1.69%	
CCN(C(=O)CO)[C@H]1CN(C(=Nc2cccc(OC(F)F)c2)NC#N)N=C1c1ccc(Cl)c(Cl)c1	19%	
CCn1cc(C(=O)O)c(=O)c2cnc(N3CCNCC3)nc21	0.837%	
CCN[C@@H]1C[C@H](N)[C@@H](OC2OC(CN)=CCC2N)[C@H](O)[C@H]1O[C@H]1OC[C@](C)(O)[C@H](NC)[C@H]1O (stereo not given in full)	1.67%	
C[C@H](Cn1cnc2c(N)ncnc21)OCP(=O)(O)O	61.4%	
CN=C(NC#N)NCCSCc1csc(N=C(N)N)n1	9.6%	
COc1ccc(S(=O)(=O)N2c3ccc(Cl)cc3[C@@](O)(c3ccccc3Cl)[C@H]2C(=O)N2CCC[C@@H]2C(N)=O)cc1OC	-10.9%	
CC(C)C(=O)Nc1cccc(C(F)(F)F)c1	-15.3%	
Cc1ccc(S(=O)(=O)NC(=O)NC2CCCCCCC2)cc1	-3.95%	
CCCCC(C)(C)[C@H](O)C=C[C@H]1[C@H](O)CC(=O)[C@H]1CC=CCCCC(=O)O	1.38%	
Oc1c(I)cc(I)c2cccnc12	-5.86%	
OC(CCN1CCCC1)(c1ccccc1)C1CCCCC1 (stereo not given)	20.1%	
O=C(O)CCCc1ccccc1	20.9%	
CC(C)c1onc(-c2c(Cl)cccc2Cl)c1COc1ccc(C=Cc2cccc(C(=O)O)c2)c(Cl)c1	-0.915%	
CC(C)=CCOc1ccc(/C=C/C(=O)c2ccc(OCC=C(C)C)cc2OCC(=O)O)cc1	-1.67%	
CCS(=O)(=O)c1ccc(OC)c(C(=O)OC)c1	19.8%	
COc1nc(N)nc2c1ncn2[C@@H]1O[C@H](CO)[C@@H](O)[C@@H]1O	-17.5% and 19.2%	
C[C@@H](N)C(=O)O	5.02%	
Nc1ccc([N+](=O)[O-])c(C(F)(F)F)c1	-10.7%	
c1ccc(CNCCNCc2ccccc2)cc1	2.51%	
